Compound activity deposited in PubChem BioAssay by National Center for Advancing Translational Sciences (NCATS).
Pf growth 48h – Primary qHTS for delayed death inhibitors of the malarial parasite plastid, 48 hour incubation. P. falciparum luciferase growth in erythrocytes, 48 h. Potency, µM (doses to about 28.7 µM), without a hit: at the highest dose activity change, negative = inhibition, usual class: inhibitors. 5.9% of 310,000 active; further: potency means the concentration at half of the fitted maximal effect; on the % scale 0 is the no-effect control and ±100 the full control effect
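In quantitative HTS format, infected erythrocytes bearing luciferase-reporter parasites were treated for a single generation at 37 C. Luminescence after adding detection reagent served as the growth measure.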
AMA1-RON2 inh – qHTS for Inhibitors of AMA1-RON; Towards Development of Antimalarial Drug Lead: Primary Screen; AID 720542, 2013; 0.2% of 360,000 active; AlphaScreen AMA1-biotinylated RON2 peptide binding; Potency, µM (series often up to 58.2 µM), inactives show at the top dose activity change, negative = inhibition, actives largely listed as inhibitors;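 further: potency means the concentration at half of the fitted maximal effect; 0% = vehicle wells and -100% = peptide control; nearly all actives have a fitted effect of over 45% in size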
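AMA1 (3D7) with his tag at 25 nM final met compounds first, then biotinylated RON2 peptide at 25 nM; detection used donor plus acceptor beads, 10 µg/mL apiece, read by AlphaScreen after 30 min at room temperature.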
Shiga toxin inh – A qHTS for Small Molecule Inhibitors of Shiga Toxin | Vero cells, Shiga toxin protein synthesis inhibition reporter | inhibition, % at 38.7 µM | 9.2% of 290,000 active; in the data active means inhibition mostly above about 28%, no sharp cut-off; inactive means mostly below about 43%; further: 0% is about no effect
Cycloheximide cs – Cycloheximide Counterscreen for Small Molecule Inhibitors of Shiga Toxin; cell reporter, cycloheximide protein synthesis inhibition counterscreen; max response, %; 12% of 300,000 active; in the data active means max response mostly above about 13%, no sharp cut-off; inactive means mostly below about 14%; further: read at 38.3 µM for the half of the compounds with a filed dose; 0% is about no effect
Pf growth 96h – Primary qHTS for delayed death inhibitors of the malarial parasite plastid, 96 hour incubation; P. falciparum luciferase reporter growth, 96 h; Potency, µM (top dose mostly 28.7 µM), for inactives: top-dose activity change, negative = inhibition, actives largely listed as inhibitors; 6.9% of 320,000 active; AID 504834, 2011; further: potency means the concentration at half of the fitted maximal effect; on the % scale 0 is the no-effect control and ±100 the full control effect
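96 h incubation, 37 C, 5% CO2, of luciferase-reporter P. falciparum-infected RBCs (2% hematocrit, 0.05% parasitemia final) with test compounds; endpoint luminescence.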
SARS PLpro yeast – qHTS of Yeast-based Assay for SARS-CoV PLP | S. cerevisiae expressing SARS-CoV PLpro, growth rescue | Potency, µM (titrated, usually from 32.9 µM), inactives show at the highest dose activity, positive = growth rescue, actives largely listed as activators | 0.19% of 330,000 active | AID 485353, 2010; calls by dose curve; further: potency means the concentration at half of the fitted maximal effect; 0% is about no effect; nearly all actives have a fitted effect of over 55% in size
Starred values were filed as active, the others as inactive; i = inactive; ? = inconclusive; . = no result shown; + = active, no number; [ ] = another dose, or the depositor's remark. Hits are enriched below; roughly 19% of the tested compounds scored in any of these assays. Unless noted, the call rests on the fitted dose curve; in most records, active means well fitted curve in the direction sought with a large enough effect; inconclusive means small, poorly fitted or top-dose-only effect, or another doubt; inactive means no such curve, though single readings can be large; an effect the other way counts as inactive or inconclusive.

SMILES | Pf growth 48h | AMA1-RON2 inh | Shiga toxin inh | Cycloheximide cs | Pf growth 96h | SARS PLpro yeast
COCCN(C(=O)Cn1nnc2ccccc21)C(C(=O)NC1CCCC1)c1cccc(OC)c1OC (stereo not drawn) | ? | 0% | -8 | -2 | -6% | -2%
O=C(Nn1c(=O)[nH]c2ccccc2c1=O)c1ccco1 | -6% | -4% | -8 | -1 | . | 0%
CC(=O)c1sc(N/N=C2\CC3CCC2(C)C3(C)C)nc1C (stereo not drawn) | 68% | 3% | 32 | 9 | 1% | -1%
CCSc1nnc(-c2cccs2)o1 | 29% | 19% | 28 | 28* | . | -5%
COc1ccc(CC(=O)Nc2cc(C)ccn2)cc1OC | . | -15% | . | . | . | .
N=c1oc2ccc3ccccc3c2cc1C(N)=S | 8% | 61% | 8 | 9 | 37% | 0%
CN(C)/C=N/c1cc(=O)n(C)c(=O)n1Cc1ccccc1 | -2% | -3% | -11 | -4 | ? | 9%
Cc1ccc2oc(C(=O)N3CCN(CC(=O)NC(C)C)CC3)c(C)c2c1 | 14% | 13% | . | 5 | ? | 6%
Cc1c(N2C(=O)CSC2c2ccco2)c(=O)n(-c2ccccc2)n1C (stereo not drawn) | 21% | -9% | -6 | 7 | 26% | -1%
N=c1c2c(-c3ccccc3)c(-c3ccccc3)n(Cc3ccco3)c2ncn1CCO | ? | -19% | -6 | -6 | -19% | -20%
CC(=O)N1CCN(C(=O)c2ccc(NS(=O)(=O)c3ccc4[nH]c(=O)[nH]c4c3)cc2)CC1 | -4% | 9% | . | . | 0% | 0%
O=C(Nc1ccnc(-c2ccncc2)n1)c1ccc(Cl)cc1 | 12% | -4% | 2 | 2 | 7% | 1%
COc1ccc(Nc2nc3ccc(OC)cc3s2)cc1 | 126% | ? | 82* | 44* | i | -1%
O=C(N/N=C/c1ccc(Br)s1)c1cccc([N+](=O)[O-])c1 | 2.9µM* | -1% | 6 | -3 | 4.1µM* | -16%
CCCCn1c(SCC(=O)Nc2ccccc2C(F)(F)F)nc2ccsc2c1=O | 0% | -6% | -16 | 1 | 12µM* | -15%
N#Cc1c(Cl)nc(Cl)c2c1CCN(Cc1ccccc1)C2 | -16% | -23% | -8 | -3 | ? | 2%
COc1cc2c(cc1OC)CN(CC(=O)Nc1ccccc1C(=O)NCc1ccccc1)CC2 | 17µM* | 6% | -13 | 1 | 2.9µM* | 0%
Cc1cc(C)cc(NC(=O)[C@H](NC(=O)[C@@H]2Cc3ccccc3CN2)c2ccccc2)c1 | ? | 16% | 13 | 8 | ? | -4%
S=c1[nH]nc(-c2cc(-c3ccccc3)n[nH]2)n1/N=C/C(Br)=C/c1ccccc1 | 5.2µM* | 77% | 63* | 28* | 9.3µM* | -6%
COC(=O)C1(Cc2ccccc2)NC(c2ccc(F)cc2)C2C(=O)N(C)C(=O)C21 (stereo not drawn) | -37% | -4% | -1 | -1 | 34% | 5%
COc1ccc(N(CC(=O)Nc2ccccc2C(=O)O)S(=O)(=O)c2ccc(C)c([N+](=O)[O-])c2)cc1 | -15% | -8% | -7 | -2 | 8% | 0%
Brc1ccc(-c2noc(-c3ccccn3)n2)o1 | 246% | 8% | 81* | 45* | 39% | -3%
CCOC(=O)CC1(NC(=O)C2CCC(=O)N(CCc3ccc(OC)cc3)C2)CCCCC1 (stereo not drawn) | ? | 7% | 2 | 29* | ? | ?
O=C(CN1CCN(S(=O)(=O)c2ccc(F)c(Cl)c2)CC1)N1CCc2ccccc2C1 | . | 9%[11.6 µM] | . | . | . | .
CC(=O)c1ccc(OCCCC(=O)N2CCN(S(=O)(=O)c3cc(C)ccc3C)CC2)cc1 | ? | 5% | . | . | ? | 0%
SMILES | Pf growth 48h | AMA1-RON2 inh | Shiga toxin inh | Cycloheximide cs | Pf growth 96h | SARS PLpro yeast
COc1cccc(CNC(=O)Cc2ccc(NC(=O)C3=C(C)OCCS3)cc2)c1 | 54% | -1% | 41* | 29* | ? | 3%
COc1ccc(CC(=O)Nc2cccnc2)cc1 | 11% | -7% | -15 | -4 | ? | -11%
COc1ccc(-c2cn3cc(Br)cnc3n2)cc1 | 53% | 32% | 23 | 25* | 56% | 0%
Cc1c(C)n2c(SCC(=O)N3CC(C)OC(C)C3)nnc2[nH]c1=O (stereo not drawn) | ? | 8% | . | . | 5.2µM* | 3%
CCOC(=O)c1ccc(N/C=C2/CCCC(C)C2=O)cc1 (stereo not drawn) | . | 1% | 52* | 57* | -30% | -7%
COC(=O)c1sc(N)c(C(=O)OC)c1CSc1nc2sc3c(c2c(=O)n1C)CCC3 | ? | -18% | 16 | 2 | 1.7µM* | 4%
O=C(COC(=O)/C=C/c1cccc([N+](=O)[O-])c1)NCc1ccc2c(c1)OCO2 | 7% | 10% | 15 | -1 | 19% | -6%
CCOC(=O)N1CCN(c2c(Nc3ccc4c(c3)OCCO4)c(=O)c2=O)CC1 | . | 18% | 64* | 53* | -28% | 10%
CCOC(=O)C(C(=O)OCC)C(=O)c1cccc2ccc3ccccc3c12 | . | -5% | . | . | . | .
CS(=O)(=O)c1ccc(Cl)c(NC(=O)CCCc2nc3ccccc3c(=O)[nH]2)c1 | -4% | 13% | . | . | 18% | -4%
COc1cc2c(cc1OC)CN(C(=O)CN1CCN(S(=O)(=O)c3ccccc3Br)CC1)CC2 | ? | -9% | 69* | 17* | 11% | 5%
O=S1(=O)N=C(N/N=C/c2ccco2)c2ccccc21 | ? | 47% | 27 | 6 | 2% | 2%
Oc1[nH]c2c(Cl)cc(Cl)cc2c1N=NC(=S)NCC1CCCO1 (stereo not drawn) | 1.9µM* | 51% | -16 | -3 | 6.6µM* | 9%
CCC(=O)Nc1ccc2c(c1)C(=O)N(C)C2=O | . | 4% | -7 | -2 | 35% | -9%
COc1cccc(/C=C/C(=O)c2ccc(NS(=O)(=O)c3ccc(C)cc3)cc2)c1 | -28% | -12%[11.6 µM] | -14 | -2 | ? | 6%
CCCc1nnc(NC(=O)c2nc(S(=O)(=O)Cc3cccc(C)c3)ncc2Cl)s1 | -6% | 136% | 68* | 52* | ? | 1%
CCC1CCCCN1CCN1C(=O)C2C(C(=O)Nc3cccc(OC)c3)C3C=CC2(O3)C1C(=O)NC1CCCCC1 (stereo not drawn) | 8.3µM* | -6% | 11 | -6 | -17% | 4%
CC(/C=N/NC(=O)CSc1ccccn1)=C\c1ccc(C(C)C)cc1 | -12% | 7% | + | 108* | ? | -47%
Cc1cc(C(=O)OCC(=O)N2CCc3ccccc32)c(C)o1 | 97% | 34% | 37 | 25* | . | -3%
O=S(=O)(c1cccc(-c2csc(-c3cccnc3)n2)c1)N1CCCCC1 | 9.3µM* | -4% | -3 | 4 | 55% | -7%
